Consider eleven compounds from ChEMBL document CHEMBL3988442, “University of Dundee, Small-Polar-MMV Screening Library” (2021).

Structures are written as SMILES. For some of these results: Measured potencies and affinities stand elsewhere.

What all share (design): scale not given: direction of the effect not stated beside the values
The target of experiment [1] is Protein translocase subunit SecA (Escherichia coli (strain K12)) (UniProt P10408). As to the kind of experiment: Assay to Identify E. coli SecA ATPase Inhibitors. As to conditions: 30 µM. Type of experiment: functional.
For experiment [2], the target named is T1, Ubiquitin-activating enzyme e1, putative (Leishmania donovani (strain BPK282A1)) (UniProt E9BSI1).
T1 sequence (whole entry): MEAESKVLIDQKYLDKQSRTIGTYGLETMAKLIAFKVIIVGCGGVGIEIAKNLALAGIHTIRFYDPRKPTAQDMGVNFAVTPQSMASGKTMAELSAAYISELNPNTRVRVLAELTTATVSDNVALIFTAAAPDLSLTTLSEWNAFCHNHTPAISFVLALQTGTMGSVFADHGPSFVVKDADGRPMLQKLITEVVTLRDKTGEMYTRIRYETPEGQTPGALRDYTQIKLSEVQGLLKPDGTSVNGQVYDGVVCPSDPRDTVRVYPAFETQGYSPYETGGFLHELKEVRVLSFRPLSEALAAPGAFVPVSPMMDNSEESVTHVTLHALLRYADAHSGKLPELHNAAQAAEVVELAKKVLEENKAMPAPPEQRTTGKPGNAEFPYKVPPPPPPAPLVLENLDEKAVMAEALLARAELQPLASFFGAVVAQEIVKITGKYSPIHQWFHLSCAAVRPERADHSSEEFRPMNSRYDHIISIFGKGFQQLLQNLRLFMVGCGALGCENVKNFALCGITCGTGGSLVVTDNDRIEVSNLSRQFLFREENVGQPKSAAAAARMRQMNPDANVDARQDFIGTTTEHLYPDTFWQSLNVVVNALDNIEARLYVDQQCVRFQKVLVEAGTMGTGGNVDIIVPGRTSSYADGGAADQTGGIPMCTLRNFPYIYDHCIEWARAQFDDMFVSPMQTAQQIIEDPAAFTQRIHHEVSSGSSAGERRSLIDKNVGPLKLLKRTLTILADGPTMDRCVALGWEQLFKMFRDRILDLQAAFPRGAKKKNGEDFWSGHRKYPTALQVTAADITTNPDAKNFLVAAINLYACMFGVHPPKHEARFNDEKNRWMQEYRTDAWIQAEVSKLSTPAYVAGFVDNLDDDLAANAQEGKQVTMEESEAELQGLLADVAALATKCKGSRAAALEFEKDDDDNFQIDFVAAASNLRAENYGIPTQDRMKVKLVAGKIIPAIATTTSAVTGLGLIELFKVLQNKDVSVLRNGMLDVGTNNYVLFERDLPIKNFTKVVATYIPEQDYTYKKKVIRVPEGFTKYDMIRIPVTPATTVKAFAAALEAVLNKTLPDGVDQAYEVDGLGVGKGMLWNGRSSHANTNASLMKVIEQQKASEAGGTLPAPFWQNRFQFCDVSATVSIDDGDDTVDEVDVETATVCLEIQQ
As to the kind of experiment: Leishmania donovani Ubiquitin Activating Enzyme (LdE1). Type of experiment: functional. Particulars: 30 µM.

In experiment [3] the target is AMP-activated protein kinase, AMPK (Homo sapiens) (UniProt P54646+O43741+P54619+Q9UGJ0+Q9Y478+Q13131+Q9UGI9). As to the kind of experiment: AMP-dependent Kinase enzyme assay. An in vitro enzyme assay that detects ADP turnover that is directly proportional to AMPK activity. This uses naive AMPK that is activated during the assay with MK-8722. As to conditions: 30 µM. In kind it is functional.

For experiment [4], the target named is Sialic acid-binding Ig-like lectin 9 (Homo sapiens) (UniProt Q9Y336). As to the kind of experiment: Hs-Siglec9 ALPHAscreen SOP 20170721. Particulars: 10 µM. A general note: Alpha assays give light when donor and acceptor beads are brought close together.
In another experiment the test system is Trypanosoma cruzi. As to the kind of experiment: Trypanosoma cruzi phosphomannomutase and mannose-1-phosphate guanylyltransferase assay. In kind it is functional. Particulars: 10 µM.
The target in experiment [5] is T2, Arginase-2, mitochondrial (Homo sapiens) (UniProt P78540).
T2 sequence (whole entry): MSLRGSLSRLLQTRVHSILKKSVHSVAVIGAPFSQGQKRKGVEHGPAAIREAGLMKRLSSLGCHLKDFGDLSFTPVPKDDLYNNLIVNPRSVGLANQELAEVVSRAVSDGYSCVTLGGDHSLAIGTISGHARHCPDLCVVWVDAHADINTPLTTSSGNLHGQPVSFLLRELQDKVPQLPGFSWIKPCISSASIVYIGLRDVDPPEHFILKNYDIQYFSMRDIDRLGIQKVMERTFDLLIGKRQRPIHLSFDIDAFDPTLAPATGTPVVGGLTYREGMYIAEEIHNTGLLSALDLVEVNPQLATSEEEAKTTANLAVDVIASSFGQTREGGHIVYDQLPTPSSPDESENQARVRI
As to the kind of experiment: in vitro enzyme assay to detect the production of urea directly proportional to the activity of Arginase II. Note: in the data most compounds retested in dose-response had high values. As to conditions: 33.3 µM. Type of experiment: functional.

Experiment [6] has as its target T3, Proteasome subunit beta (Trypanosoma cruzi) (UniProt O96673).
T3 sequence (whole entry): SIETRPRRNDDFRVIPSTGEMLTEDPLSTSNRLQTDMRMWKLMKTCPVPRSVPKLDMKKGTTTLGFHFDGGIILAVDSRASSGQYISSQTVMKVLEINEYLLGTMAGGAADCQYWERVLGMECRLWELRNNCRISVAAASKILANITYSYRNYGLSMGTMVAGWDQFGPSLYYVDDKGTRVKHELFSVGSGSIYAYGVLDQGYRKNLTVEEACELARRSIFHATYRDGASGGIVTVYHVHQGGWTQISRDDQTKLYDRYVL
As to the kind of experiment: Trypanosoma cruzi proteasome chymotrypsin-like activity (TcProtChymo) assay. Note: in the data most compounds retested in dose-response had high values. In kind it is functional. As to conditions: 9.37 µM.

The species named for the next experiment is Homo sapiens. As to the kind of experiment: To identify inhibition of the IFN signalling (Jak-Stat) pathway via expression of an eGFP reporter gene under the control of an IFN-stimulated response element (ISRE) containing MxA promoter. Particulars: 30 µM. Type of experiment: functional. A general note: A reporter such as luciferase makes a cellular process visible.

For experiment [7], the target named is T4, Tyrosyl-tRNA synthetase, putative (Trypanosoma cruzi (strain CL Brener)) (UniProt Q4DSP6).
T4 sequence (whole entry): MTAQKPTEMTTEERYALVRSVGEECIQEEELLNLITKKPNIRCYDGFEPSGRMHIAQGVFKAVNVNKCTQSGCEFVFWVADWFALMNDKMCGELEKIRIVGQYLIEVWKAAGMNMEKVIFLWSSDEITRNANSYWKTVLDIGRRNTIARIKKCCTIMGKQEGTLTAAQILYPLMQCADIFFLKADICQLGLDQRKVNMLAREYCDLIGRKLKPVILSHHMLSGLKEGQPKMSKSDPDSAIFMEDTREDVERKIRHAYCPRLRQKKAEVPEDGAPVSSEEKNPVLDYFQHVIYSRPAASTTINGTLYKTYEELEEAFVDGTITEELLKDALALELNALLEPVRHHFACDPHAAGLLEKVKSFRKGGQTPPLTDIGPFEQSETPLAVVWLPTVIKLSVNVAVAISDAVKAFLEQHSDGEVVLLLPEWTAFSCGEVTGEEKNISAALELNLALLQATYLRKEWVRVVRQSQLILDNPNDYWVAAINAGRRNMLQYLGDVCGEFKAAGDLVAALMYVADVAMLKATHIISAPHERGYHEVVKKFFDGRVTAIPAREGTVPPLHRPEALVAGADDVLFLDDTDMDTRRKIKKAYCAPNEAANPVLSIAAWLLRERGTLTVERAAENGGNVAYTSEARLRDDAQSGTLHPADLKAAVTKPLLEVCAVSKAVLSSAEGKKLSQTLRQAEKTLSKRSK
As to the kind of experiment: Trypanosoma cruzi tyrosyl tRNA synthetase (TcYRS) _High Tyrosine SOP. Note: in the data most compounds retested in dose-response had high values. Type of experiment: functional. Particulars: 30 µM.

Experiment [8] deals with T4, Tyrosyl-tRNA synthetase, putative (Trypanosoma cruzi (strain CL Brener)). As to the kind of experiment: Trypanosoma cruzi tyrosyl tRNA synthetase (TcYRS) SOP. In kind it is functional. Particulars: 30 µM.
Experiment [9] deals with Chromo domain-containing protein 1 (Saccharomyces cerevisiae (strain ATCC 204508 / S288c) (Baker's yeast)) (UniProt P32657). As to the kind of experiment: ScCHD-1 Enzyme Inhibition Assay. Note: in the data most compounds retested in dose-response had high values. As to conditions: 30 µM. In kind it is functional.
Chromo domain-containing protein 1 (Saccharomyces cerevisiae (strain ATCC 204508 / S288c) (Baker's yeast)), sequence (P32657 whole entry, the tested form may be a part): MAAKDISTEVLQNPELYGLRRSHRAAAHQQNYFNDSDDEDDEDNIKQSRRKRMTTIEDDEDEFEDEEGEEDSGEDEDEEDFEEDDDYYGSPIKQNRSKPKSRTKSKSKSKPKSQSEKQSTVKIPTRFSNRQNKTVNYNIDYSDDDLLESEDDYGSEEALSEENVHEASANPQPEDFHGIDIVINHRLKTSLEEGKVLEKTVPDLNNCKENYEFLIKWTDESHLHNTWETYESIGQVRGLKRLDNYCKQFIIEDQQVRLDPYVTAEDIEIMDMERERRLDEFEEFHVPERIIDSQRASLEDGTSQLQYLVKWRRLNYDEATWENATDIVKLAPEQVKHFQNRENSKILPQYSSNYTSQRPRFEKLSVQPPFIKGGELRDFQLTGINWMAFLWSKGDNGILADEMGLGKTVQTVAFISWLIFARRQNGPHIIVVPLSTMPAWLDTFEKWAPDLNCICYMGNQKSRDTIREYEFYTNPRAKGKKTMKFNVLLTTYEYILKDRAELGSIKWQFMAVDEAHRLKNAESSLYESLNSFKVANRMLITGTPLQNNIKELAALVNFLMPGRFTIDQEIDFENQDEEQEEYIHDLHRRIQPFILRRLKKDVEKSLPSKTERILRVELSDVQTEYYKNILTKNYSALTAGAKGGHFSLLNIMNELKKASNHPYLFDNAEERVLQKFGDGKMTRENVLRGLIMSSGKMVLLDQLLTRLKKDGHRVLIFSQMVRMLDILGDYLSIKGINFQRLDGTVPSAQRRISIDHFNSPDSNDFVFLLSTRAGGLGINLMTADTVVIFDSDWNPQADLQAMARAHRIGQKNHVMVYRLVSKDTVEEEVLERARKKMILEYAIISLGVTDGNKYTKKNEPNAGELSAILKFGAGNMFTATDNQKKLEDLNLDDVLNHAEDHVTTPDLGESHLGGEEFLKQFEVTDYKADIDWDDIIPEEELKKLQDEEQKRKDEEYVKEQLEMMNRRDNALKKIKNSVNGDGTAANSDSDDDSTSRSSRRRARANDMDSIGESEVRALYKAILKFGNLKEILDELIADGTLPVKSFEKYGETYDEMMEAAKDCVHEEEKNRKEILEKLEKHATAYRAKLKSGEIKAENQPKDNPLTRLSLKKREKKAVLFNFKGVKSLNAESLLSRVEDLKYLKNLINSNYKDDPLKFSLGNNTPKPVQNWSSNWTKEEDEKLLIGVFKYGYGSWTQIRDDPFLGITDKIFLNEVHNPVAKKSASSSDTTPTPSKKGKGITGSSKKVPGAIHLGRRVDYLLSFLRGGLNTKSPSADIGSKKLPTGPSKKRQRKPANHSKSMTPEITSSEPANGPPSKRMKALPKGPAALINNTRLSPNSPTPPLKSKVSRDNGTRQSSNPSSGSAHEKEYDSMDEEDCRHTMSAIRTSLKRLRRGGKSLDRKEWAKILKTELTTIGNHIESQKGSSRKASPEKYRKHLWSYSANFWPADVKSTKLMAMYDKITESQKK

Protein translocase subunit SecA (Escherichia coli (strain K12)), sequence (P10408 whole entry): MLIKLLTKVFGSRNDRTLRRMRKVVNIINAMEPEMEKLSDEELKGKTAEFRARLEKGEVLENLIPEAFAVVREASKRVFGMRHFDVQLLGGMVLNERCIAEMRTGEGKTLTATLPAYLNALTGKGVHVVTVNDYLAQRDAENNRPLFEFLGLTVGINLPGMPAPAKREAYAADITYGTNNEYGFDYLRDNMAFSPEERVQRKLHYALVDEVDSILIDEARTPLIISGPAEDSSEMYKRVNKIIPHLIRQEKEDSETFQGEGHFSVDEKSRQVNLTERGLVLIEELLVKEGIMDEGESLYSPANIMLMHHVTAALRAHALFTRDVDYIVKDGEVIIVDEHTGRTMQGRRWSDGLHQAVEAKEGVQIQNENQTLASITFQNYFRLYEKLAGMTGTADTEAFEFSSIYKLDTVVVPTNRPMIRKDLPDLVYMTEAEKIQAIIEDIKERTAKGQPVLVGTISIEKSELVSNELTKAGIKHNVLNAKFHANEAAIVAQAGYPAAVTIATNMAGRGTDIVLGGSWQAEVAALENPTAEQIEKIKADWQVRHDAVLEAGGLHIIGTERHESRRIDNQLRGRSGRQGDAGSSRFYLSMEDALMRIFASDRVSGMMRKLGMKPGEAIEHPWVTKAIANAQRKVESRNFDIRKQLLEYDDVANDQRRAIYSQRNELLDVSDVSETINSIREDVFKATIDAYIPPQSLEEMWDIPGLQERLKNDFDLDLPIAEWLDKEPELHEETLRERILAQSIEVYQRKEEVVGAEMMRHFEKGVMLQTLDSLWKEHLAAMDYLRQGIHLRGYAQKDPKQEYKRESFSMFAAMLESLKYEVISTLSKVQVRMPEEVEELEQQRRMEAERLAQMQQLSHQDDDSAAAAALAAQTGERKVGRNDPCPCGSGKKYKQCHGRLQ
Sialic acid-binding Ig-like lectin 9 (Homo sapiens), sequence (Q9Y336 whole entry): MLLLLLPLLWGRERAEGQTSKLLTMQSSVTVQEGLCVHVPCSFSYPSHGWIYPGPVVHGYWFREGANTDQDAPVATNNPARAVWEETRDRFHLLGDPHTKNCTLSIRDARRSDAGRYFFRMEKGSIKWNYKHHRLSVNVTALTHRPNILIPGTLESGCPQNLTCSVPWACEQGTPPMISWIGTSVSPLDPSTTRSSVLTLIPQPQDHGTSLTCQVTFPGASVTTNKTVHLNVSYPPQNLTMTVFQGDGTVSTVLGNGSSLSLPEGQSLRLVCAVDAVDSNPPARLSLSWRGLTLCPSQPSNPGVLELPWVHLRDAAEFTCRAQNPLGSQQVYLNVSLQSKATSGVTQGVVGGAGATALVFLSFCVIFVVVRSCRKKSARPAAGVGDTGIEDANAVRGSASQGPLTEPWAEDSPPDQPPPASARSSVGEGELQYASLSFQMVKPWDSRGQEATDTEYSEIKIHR

Turning to `O=C(CCCc1nnc(-c2ccccc2)o1)N1CCN(CCO)CC1`, the Percent Effect was 0.944% in experiment [1]; 5.06% in experiment [2]; -13.1% in experiment [3]; 8.28% in [4]; -2.36% in the experiment on Trypanosoma cruzi; 5.7% in experiment [5]. Besides, the Percent Effect was 12.2% in [6]; 0.191% in the experiment listed under Homo sapiens; 2.46% in experiment [7]; 8.86% in experiment [8]; -6.47% in experiment [9].
With `Cc1noc(C2CCCCN2C(=O)NC2CCCC2)n1` (stereo unspecified), the Percent Effect is 1.58% in experiment [1]; 7.89% in experiment [2]; 5.88% in experiment [3]; -7.67% in experiment [4]; -9.25% in the experiment on Trypanosoma cruzi; -2.37% in experiment [5]. Also, the Percent Effect in experiment [6] was 21.8%; in the experiment listed under Homo sapiens it was 0.903%; in experiment [7] it was 2.13%; in experiment [8], 2.6%; in [9] it was -4.56%.
Regarding `Cc1cc(C)n(C2CN(CC(=O)N(C)Cc3ccc(C)o3)C2)n1`, the Percent Effect was -4.24% in experiment [1]; 5.26% in [2]; 17.1% in [3]; 6.03% in experiment [4]; 2.82% in the experiment on Trypanosoma cruzi; 3.55% in [5]. Besides, the Percent Effect is 9.49% in [6]; -0.498% in the experiment listed under Homo sapiens; 34% in [7]; 28.6% in [8]; -4.43% in experiment [9].
Consider `COc1c(CNCc2ccc(CN(C)C)cc2)c(C(C)C)nn1C`, for which the Percent Effect in experiment [1] was 2.77%; in experiment [2], -5.26%; in [3] it was 5.16%; in experiment [4], 1.34%; in the experiment on Trypanosoma cruzi, -1.5%; in experiment [5], 3.45%. Moreover, the Percent Effect is 2.34% in [6]; 11.8% in the experiment filed under Homo sapiens; -0.49% in experiment [7]; 4.88% in experiment [8]; -1.54% in experiment [9].
With `Cc1cc(N2CCC(c3nnc(CN(C)C)n3C3CC3)CC2)ccn1`, the Percent Effect in experiment [1] was -5.32%; in experiment [2], -1.39%; in experiment [3], 34.9%; in experiment [4], -1.61%; in the experiment with Trypanosoma cruzi it was -4.37%; in experiment [5], -0.883%. Further, the Percent Effect was 16.1% in experiment [6]; -6.01% in the experiment listed under Homo sapiens; 1.05% in experiment [7]; -5.13% in [8]; -4.13% in [9].
Regarding `O=C(c1cnc(COc2ccccc2)nc1O)N1CCOCC1`, the Percent Effect in experiment [1] is -3.01%; in experiment [2], 4.17%; in experiment [3], -4.14%; in [4], -9.54%; with Trypanosoma cruzi it was -1.07%; in [5], -0.442%. Moreover, the Percent Effect in [6] is 8.77%; in the experiment listed under Homo sapiens, 16.1%; in experiment [7], 2.1%; in experiment [8], 2.56%; in experiment [9], -1.09%.
On to `CC(=O)N1CC(=O)N(c2cnn(C)c2)CC12CCN(CC1CC1)C2` (stereo unspecified), for which the Percent Effect is -2.91% in experiment [1]; 0% in [2]; 1.91% in experiment [3]; 0.306% in experiment [4]; -3.52% with Trypanosoma cruzi; 1.67% in experiment [5]. For the same compound, the Percent Effect was 0.423% in experiment [6]; -7.14% in the experiment listed under Homo sapiens; 4.95% in [7]; 1.22% in experiment [8]; -0.193% in [9].
On to `CN1CC2(CCN(Cc3ccoc3)CC2)COc2ccccc2S1(=O)=O`, for which the Percent Effect is -0.535% in experiment [1]; 2.7% in experiment [2]; -0.665% in experiment [3]; 1.6% in [4]; -3.23% in the experiment on Trypanosoma cruzi; 5.21% in experiment [5]. The Percent Effect in experiment [6] was 14.8%; in the experiment listed under Homo sapiens, 4.83%; in experiment [7], 7.53%; in experiment [8] it was 13.6%; in experiment [9], -2.59%.
As to `CCS(=O)(=O)N1CCC2(CC1)CC(Oc1ccccn1)CO2` (stereo unspecified), the Percent Effect in [1] was -0.483%; in experiment [2], 10.4%; in experiment [3] it was 4.49%; in experiment [4] it was -1.15%; in the experiment on Trypanosoma cruzi, -5.23%; in experiment [5] it was 7.1%. Further, the Percent Effect in [6] is 11%; in the experiment filed under Homo sapiens, 17.8%; in experiment [7], 2.12%; in [8], 3.85%; in experiment [9], -7.08%.
On to `Cc1cc(CN2CCOC(CN(C)c3cccnn3)C2)no1` (stereo unspecified), for which the Percent Effect is -4.31% in experiment [1]; 0% in experiment [2]; 18.6% in [3]; -5.84% in experiment [4]; 3.23% in the experiment with Trypanosoma cruzi; -0.21% in [5]. For the same compound, the Percent Effect in experiment [6] was 6.39%; in the experiment listed under Homo sapiens, 1.91%; in experiment [7], 0.952%; in [8], 2.35%; in experiment [9] it was -18.6%.
With `Cc1ccc(C2COCCN2C(=O)c2ccc(N(C)C)cc2)o1` (stereo unspecified), the Percent Effect was -1.88% in experiment [1]; 10.7% in experiment [2]; -8.36% in [3]; 13.4% in experiment [4]; 3.02% with Trypanosoma cruzi; 13.5% in [5]. For the same compound, the Percent Effect is 15.9% in experiment [6]; 19.2% in the experiment filed under Homo sapiens; 2.73% in experiment [7]; 18.5% in [8]; -4.41% in experiment [9].
